This is one part of a sample in which hits are shown more often than they occur.
RmlC RmlD mix – RmlC and RmlD coupled enzyme inhibitors, primary screen, biochemical, 384-well, compound mixtures, retest; 110,000 compounds, 0.39% hits; AID 1532, 2009; inhibition, % at 5.5 µM; RmlC/RmlD coupled enzyme inhibition, 384-well mixture HTS; in the data active = inhibition above about 30%, passing the limit was not always enough; inconclusive = no clear call, values can overlap the other calls
HIV RNase H inh-1 – HIV-1 RT RNase H inhibitors, primary screen, biochemical, fluorescence; Gag-Pol polyprotein (Human immunodeficiency virus type 1 group M subtype B (isolate …; inhibition, % at 10 µM; 65,000 compounds, 1.9% hits; RT-RNase H RNA/DNA duplex cleavage; AID 565, 2006; in the data active = inhibition above about 50%
HIV RNase H inh-2 – HIV-1 RT RNase H inhibitors, retest, confirmation, biochemical; shares compounds with HIV RNase H inh-1; Recombinant RT RNase H, fluorescent RNA/DNA duplex cleavage; inhibition, % at 10 µM; 1,000 compounds, 39% hits; AID 651, 2007; in the data active = inhibition above about 48%; inconclusive = no clear call, values can overlap the other calls
The depositor's hits bear a star; ? = inconclusive; . = no result given.

SMILES | RmlC RmlD mix | HIV RNase H inh-1 | others
CC(C)C(c1nnnn1C1CCCC1)N1c2ccccc2CC1C (stereo not given) | 2 | 74* | HIV RNase H inh-2=9
O=C(c1ccc(-c2cccc(C(F)(F)F)c2)o1)N1CCOCC1 | -10 | -32
COc1ccc(-c2cc(=O)oc3c(C)c(O)c(CN(C)C)cc23)cc1 | -3 | -26
Cc1ccc(-c2nn(CC(N)=O)c(=O)c3ccccc23)cc1S(=O)(=O)N(C)C | -12 | .
Cc1cc(C)c2c(n1)nn1c(N3CCN(Cc4ccccc4)CC3)cc(C)nc21 | . | 5
S=C(Nc1ccccn1)c1ccccn1 | -16 | 73* | HIV RNase H inh-2=68*
COc1ccc(N2CCN(CC(=O)Nc3ccc(-n4cnnn4)cc3)CC2)cc1 | 4 | -3
CCc1ccccc1NC1=NCC(=O)N1C1CCCCC1 | . | 83* | HIV RNase H inh-2=20
Cc1cccc(NC(=O)c2cc(NC(=O)c3ccco3)ccc2N2CCCCC2)c1 | 21 | 73* | HIV RNase H inh-2=?
CC1CCN(CCCNC(=O)c2coc3nc4ccccc4nc23)CC1 | 19 | 5
N#Cc1c(N)sc(=S)c2c1CCCC2 | 0 | 67* | HIV RNase H inh-2=-6
N#Cc1c(-c2ccco2)c2c([nH]c1=S)CCCC2 | -5 | 82* | HIV RNase H inh-2=36
O=C(CCc1nc(-c2ccccc2F)no1)NC1CCCCC1 | -11 | -1
COc1cc(C2c3c(oc4ccccc4c3=O)C(=O)N2Cc2ccco2)ccc1O (stereo not given) | -13 | .
CCOc1ncccc1C(=O)NCC1COc2ccccc2O1 (stereo not given) | 0 | -44
COc1ccc(OC)c(/C=N/c2oc(-c3ccco3)c(-c3ccco3)c2C#N)c1 | 11 | 58* | HIV RNase H inh-2=66*
Cn1cnnc1SCC(=O)Nc1ccccc1 | 5 | -5
COc1ccccc1N1C(=O)CC(Sc2ncccc2C(=O)O)C1=O (stereo not given) | 3 | 14
C=CCOC(=O)C1=C(C)NC(SCC(=O)Nc2ccccc2)=C(C#N)C1c1ccco1 (stereo not given) | -11 | .
O=C(NCc1ccccc1)c1ccc2nc(-c3ccco3)c(-c3ccco3)nc2c1 | -17 | .
Cc1ccc(OCc2nnc(NC(=O)Cc3cccs3)s2)cc1 | -11 | 62* | HIV RNase H inh-2=?
C1=C(c2ccc(-c3ccccc3)cc2)Nc2ncnn2C1c1ccco1 (stereo not given) | 12 | 90* | HIV RNase H inh-2=52*
CCCCn1c(CN2C(=O)c3ccccc3C2=O)nc2ccccc2c1=O | 14 | 90* | HIV RNase H inh-2=54*
Cc1noc(NS(=O)(=O)c2ccc(NC(=O)CSc3nc4c(cc3C#N)CCC4)cc2)c1C | -10 | 78* | HIV RNase H inh-2=?
CCCC(=O)Nc1ccc(N2CCN(CC)CC2)c(Cl)c1 | 6 | 81* | HIV RNase H inh-2=7
SMILES | RmlC RmlD mix | HIV RNase H inh-1 | others
C=CCOC(=O)C1=C[C@H](c2coc3ccccc3c2=O)[C@@H](CCCO)[C@H](OCC)O1 | -16 | .
CCn1c(SCC(=O)c2ccc(O)c(O)c2)nnc1-c1ccccc1OC | -4 | 81* | HIV RNase H inh-2=62*
COc1ccccc1NC(=O)c1cc2ccc(O)cc2o/c1=N\O | -3 | -12
COCCCn1c(=N)c(C(=O)NCc2ccc3c(c2)OCO3)cc2c(=O)n3ccccc3nc21 | 20 | -27
C=CCn1c(SCC(=O)c2ccc(O)c(O)c2)nnc1-c1ccccc1OC | 3 | 85* | HIV RNase H inh-2=62*
CCCCNc1c(C(=O)OCC)c(C)nc2c1cnn2CC | 28 | .
CC(C)(C)c1cc(C(c2cccnc2)N2CCN(CCO)CC2)cc(C(C)(C)C)c1O (stereo not given) | 10 | 83* | HIV RNase H inh-2=-5
COc1cccc(OC)c1C(=O)OCC(=O)Nc1ccc(OC(F)(F)F)cc1 | -6 | .
COc1ccc(NC(=O)CSc2nnc(CNc3ccc(F)cc3)o2)c(OC)c1 | -3 | 1
CCn1cc(C(=O)NCc2ccco2)c(=O)c2cc(S(=O)(=O)N3CCCCCC3)ccc21 | 5 | -24
Cc1cc(NC(=O)c2cc(-c3ccccc3)on2)n(-c2ccccc2)n1 | -6 | 4
CCCCn1c(SCC(=O)Nc2cc(NC(=O)c3ccco3)ccc2C)nc2ccccc2c1=O | 8 | 55*
COc1ccc(-c2nc(-c3cccs3)c(-c3cccs3)[nH]2)cc1O | -22 | 16
O=C1c2ccccc2CC1Sc1nnc(-c2ccncc2)o1 (stereo not given) | 4 | 46
O=C(c1cccc(OC(F)F)c1)N1CCN(c2ncccn2)CC1 | . | -3
O=C(c1ccc(CN2CCc3ccccc3C2)cc1)N1CCN(c2ccc(F)cc2)CC1 | -2 | .
Cc1c(OCC(F)(F)F)ccnc1CS(=O)c1nc2ccccc2[nH]1 (stereo not given) | 6 | 74* | HIV RNase H inh-2=33
Cc1c(CC(=O)O)c(=O)oc2cc(OCc3nn[nH]n3)ccc12 | 29 | .
COc1cc2c(c(OC)c1)C(c1cccc(OC)c1OC)CC(=O)N2 (stereo not given) | 9 | -44
COc1ccc(OC)c(N(CC(=O)NCc2cccnc2)S(C)(=O)=O)c1 | 8 | -2
Cc1oc2c(C)c3oc(=O)c4c(c3cc2c1C)CCC4 | -8 | -6

High-throughput results from PubChem.
